Most compounds without a hit are left out; they make up all but 11% or so of the library.
JMJD2A Tudor inh: qHTS Assay for Inhibitors of JMJD2A-Tudor Domain; Lysine-specific demethylase 4A (Homo sapiens), O75164; AlphaScreen JMJD2A-Tudor / H3K4me3 peptide binding; Potency, µM (top dose mostly 114 µM), without a hit: at the top dose activity change, negative = inhibition, actives largely listed as inhibitors; 4.4% of 390,000 active; further: potency means the concentration at half of the fitted maximal effect; on the % scale 0 is the no-effect control and ±100 the full control effect; nearly all actives have a fitted effect of over 50% in size
PI5P4K alpha inh: qHTS for Inhibitors of phosphatidylinositol 5-phosphate 4-kinase (PI5P4K). PI5P4Kalpha enzyme, ADP-Glo luminescence, 60 min; stronger effect = lower value. Phosphatidylinositol 5-phosphate 4-kinase type-2 alpha (Homo sapiens), P48426. 1.2% of 330,000 active. AID 652105, 2013. max response, %; active means max response of -50% or lower; inconclusive means between -30% and -50%; inactive means -30% or higher; further: value at the top dose of about 77 µM; on the % scale 0 is the no-effect control and ±100 the full control effect
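PI5P4Kalpha ADP-Glo assay; 5 microM ATP final; 60 min RT reaction; HEPES pH 7.4/EGTA/CHAPS, 5% DMSO; controls lacking substrate or enzyme; luminescent end-point.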
HP1b chromo inh: HTS for Inhibitors of HP1-beta Chromodomain Interactions with Methylated Histone Tails. AID 540317, 2011. 0.56% of 390,000 active. Chromobox protein homolog 1 (Homo sapiens), P83916. AlphaScreen HP1-beta / biotin-H3K9me3 peptide binding. Potency, µM (titrated, usually from 114 µM), inactives show at the top dose activity change, negative = inhibition, actives largely listed as inhibitors; further: potency means the concentration at half of the fitted maximal effect; nearly all actives have a fitted effect of over 70% in size
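Compound inhibition of the preformed complex between 50 nM HP1-beta and 50 nM biotinylated H3K9me3 peptide was read by AlphaScreen. Buffer was PBS pH 7.4 with 0.01% Tween-20. Incubations ran 30 min at room temperature, with 10 ug/mL donor/acceptor beads.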
L3MBTL1 inh: qHTS Assay for the Inhibitors of L3MBTL1; Lethal(3)malignant brain tumor-like protein 1 (Homo sapiens), Q9Y468; AlphaScreen L3MBTL1–H3K9me1 peptide binding; Potency, µM (titrated, usually from 57.1 µM), inactives show at the highest dose activity, negative = inhibition, hits mostly inhibitors; 0.66% of 230,000 active; further: potency means the concentration at half of the fitted maximal effect; on the % scale 0 is the no-effect control and ±100 the full control effect; nearly all actives have a fitted effect of over 60% in size
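AlphaScreen proximity signal between nickel-chelate acceptor and streptavidin donor beads (final 10 ug/mL) reports binding of 50 nM L3MBTL1 to 75 nM biotin-H3 K9me1 peptide; complex incubated with compounds 30 min at room temperature; cefsulodin titration as control.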
G9a inh: qHTS Assay for Inhibitors of Histone Lysine Methyltransferase G9a; Potency, µM (doses to about 102 µM), for the others: at the top dose activity, negative = inhibition, actives largely listed as inhibitors; Histone-lysine N-methyltransferase EHMT2 (Homo sapiens), Q96KQ7; 8.8% of 350,000 active; AID 504332, 2011; G9a H3K9 monomethylation, AlphaScreen, 2 h; further: potency means the concentration at half of the fitted maximal effect; on the % scale 0 is the no-effect control and ±100 the full control effect; nearly all actives have a fitted effect of over 75% in size
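G9a (20 nM) was preincubated 15 min with compound, then reacted 2 h at room temperature with 500 nM biotin-H3K9 peptide and 20 µM SAM. Monomethyl-H3K9 detected by AlphaScreen using anti-H3K9me1 antibody.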
BAZ2B block: qHTS Assay for Inhibitors of BAZ2B; Bromodomain adjacent to zinc finger domain protein 2B (Homo sapiens), Q9UIF8; 4.4% of 360,000 active; AID 504333, 2011; Potency, µM (doses to about 114 µM), for the others: at the top dose activity change, negative = inhibition, hits mostly inhibitors; AlphaScreen BAZ2B-H3K14Ac peptide displacement; further: potency means the concentration at half of the fitted maximal effect; on the % scale 0 is the no-effect control and ±100 the full control effect; nearly all actives have a fitted effect of over 60% in size
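Multi-concentration screen (max 110 uM) measuring displacement of acetylated histone H3 peptide from BAZ2B by AlphaScreen, using 50 nM protein, 50 nM peptide and 10 ug/mL streptavidin donor plus Ni-chelate acceptor beads.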
Active calls of the source: *; ? = inconclusive; · = not tested or not shown; [ ] = another dose, or the depositor's remark. Unless noted, the call rests on the fitted dose curve; in most records, active means well fitted inhibition curve with a large enough effect; inconclusive means small, poorly fitted or top-dose-only effect; inactive means no such curve, though single readings can be large or run the other way.

SMILES	JMJD2A Tudor inh	PI5P4K alpha inh	HP1b chromo inh	L3MBTL1 inh	G9a inh	BAZ2B block
COc1ccccc1-n1c(CNC(=O)c2ccc(S(=O)(=O)N3CCOCC3)cc2)n[nH]c1=S	20µM*	·	21%	·	8.9µM*	?
COc1ccc(-c2nnc(SCC(=O)Nc3cccc(C(F)(F)F)c3)nc2-c2ccc(OC)cc2)cc1	?	·	16%	·	41%[59 µM]	8%
O=C(Nc1cc(Sc2ccccn2)cc([N+](=O)[O-])c1)c1ccc([N+](=O)[O-])cc1	3.2µM*	-75*	-11%	-6%	-13%[12.7 µM]	?
COc1ccccc1C(=O)Nc1ccccc1OCc1cc(=O)n2cc(C)sc2n1	-9%	·	39%	·	-24%[59 µM]	-18%
O=C(c1ccco1)N1CCN(C/C=C/c2ccccc2)CC1	-14%[11.4 µM]	-12	0%	0%	56µM*	4%
CCOC(=O)c1sc(NC(=O)CCCCl)nc1C	4%	-2	29%	5%	50µM*	6%
O=C1[C@H]2[C@H](ON3CCCC[C@H]23)C(=O)N1c1cccc(C(F)(F)F)c1	-12%	-4	-11%	·	-30%	-9%
CCCCc1ccc(NC(=O)CSc2nc(=O)n(CCN(CC)CC)c3c2CCC3)cc1	-34%	5	8%	2%	50µM*	-1%
CCOC(=O)c1c(-c2ccccc2)csc1NC(=O)CCN1CCOCC1	2µM*	15	?	24%	?	50µM*
Cc1ccc(C(=O)Nc2cccc(C(=O)O)c2)cc1S(=O)(=O)N1CCCC1	-3%	·	39%	·	13%[59 µM]	4%
Cc1cccc(-n2ccnc2SCC(=O)Nc2cccc(S(=O)(=O)NC3=NCCC3)c2)c1C	-23%	0	14%	-7%	40µM*	-12%
O=C(NCc1ccco1)C1CCCN(c2nnc(-n3cccc3)s2)C1 (centres undefined)	56µM*	-17	?	·	-5%	?
CCC(CC)C(=O)Nc1nnc(SCc2cc(=O)n3cccc(C)c3n2)s1	-9%	·	15%[57 µM]	·	22%[59 µM]	5%
COc1ccccc1-n1cc(-c2ccc(C)cc2)[nH]c1=S	?	-13	-22%	·	?	?
COc1ccc(CNC(=O)Cn2c(=O)oc3cc(S(=O)(=O)NCc4ccccc4)ccc32)cc1	-12%	·	19%	·	13%[59 µM]	3%
O=C(NCCc1ccccc1)c1noc2c1CCc1ccccc1-2	-17%	·	30%	1%	·	-30%
O=C(O)c1cccc(Nc2ccc([N+](=O)[O-])c3nonc23)c1	-12%	-16	?	·	71µM*	?
Cc1ccc(S(=O)(=O)N/N=C/c2c(F)cccc2Cl)cc1	4%	5	34%	11%	?	-3%
CCOc1ccc(NC(=O)NC2CCCc3ccccc32)cc1 (centres undefined)	0%	-2	24%	·	46%	-2%
COc1cccc(NC2c3ccccc3C(=O)N2Cc2ccco2)c1 (centres undefined)	?	-10	9%	·	50µM*	-36%
Cc1cccc(-c2nsc(SCC(=O)NCc3ccco3)n2)c1	-22%	·	-14%	-3%	32µM*	-9%
COc1ccc(-c2cn(-c3ccccc3)nc2CO)cc1	-12%	1	31%	·	-6%	7%
COc1ccc(NC(=O)c2ccc3c(=O)n4nc(Nc5cc(C)ccc5C)sc4nc3c2)cc1	-16%	·	43%	·	7%[59 µM]	-9%
CCOc1ccccc1NC(=O)c1nn(C)c2c1CSc1ccccc1-2	?	·	9%	·	?	-28%
Cc1ccc(S(=O)(=O)NCC(=O)OCC(=O)c2ccc(Cl)s2)cc1	-10%	-29	21%	·	·	·
SMILES	JMJD2A Tudor inh	PI5P4K alpha inh	HP1b chromo inh	L3MBTL1 inh	G9a inh	BAZ2B block
CC1CN(C(=S)SCC(=O)c2ccc([N+](=O)[O-])cc2)CC(C)O1 (centres undefined)	-26%	-2	-11%	·	14µM*	?
COc1ccc(/C(C)=N/NC(=O)c2nnn(-c3nonc3N)c2CN(C)c2ccccc2)cc1	3%	-1	34%	·	18%	-4%
CCN1CCS/C1=C/C=C/C1=[N+](CC)CCS1	?	3	4%	0%	50µM*	-24%
COc1ccc2nc(SCC(=O)C(C)(C)C)[nH]c2c1	-15%	-6	19%	2%	56µM*	-11%
CC(C)c1nnc(NC(=O)CS(=O)(=O)Cc2ccccc2)s1	-6%	2	0%	19%	·	?
CNC(=O)c1sc2nc(-c3ccc(OC)cc3)cn2c1C	-31%	-4	14%	·	50µM*	?
CCOc1ccc2nc(Cl)c(C3CC(c4ccccc4)=NN3C(=O)CCC(=O)O)cc2c1 (centres undefined)	-30%	·	21%	·	11%[59 µM]	-6%
Clc1cccc(-n2cc(-c3ccccc3)c3c(N4CCCCC4)ncnc32)c1	-19%	·	38%	·	-9%[59 µM]	-25%
O=C(CNC(=O)c1nc[nH]c1C(=O)NCC(=O)OCc1ccccc1)OCc1ccccc1	?	5	30%	49%	·	?
COc1cccc(NC(=S)N2CCn3cccc3C2c2cccnc2)c1 (centres undefined)	-20%	5	-6%	-13%	28µM*	50µM*
Clc1ccc2nc(Nc3ccccc3Cl)nc(-c3ccccc3)c2c1	58%	·	49%	·	112%[59 µM]	23%
Cc1ccc(-c2csc(N3CCC[C@@H]3C(=O)NCCn3c(-c4ccncc4)nc4ccccc43)n2)cc1	?	0	-19%	-6%	45µM*	45µM*
Cc1ccc(-n2c(C)cc(C3N=C(N)Nc4nc5ccccc5n43)c2C)c(C)c1 (centres undefined)	40µM*	·	?	·	5%[12.7 µM]	40µM*
OCc1ccc(-c2ccc(-c3ccc(CO)s3)o2)s1	·	·	·	·	1.6µM*	·
Cc1ccc(-n2c(-c3cnccn3)n[nH]c2=S)cc1	8.9µM*	2	36%	4%	7.9µM*	79µM*
COc1ccc(C=Nc2ccc3[nH]ncc3c2)c(O)c1	1%	1	25%	3%	·	?

Screens (PubChem)
